Results as given in the supplement of paper PMC11172423.
Values without a mark were called inactive.

system: Falciformispora senegalensis CBS197.79; test: growth relative to untreated control; higher = less inhibition, active = 20 or less; conditions: 25 µM
Method in brief: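 Compound at 100 or 25 µM was applied for 7 days at 37 °C to hyphal fragments of M. mycetomatis MM55 or F. senegalensis CBS197.79 in 96-well plates. Fragments were suspended in colourless RPMI 1640 with L-glutamine and MOPS at 68–72% transmission at 660 nm, and viability was read with MTS (2 h, 490 nm) or resazurin (600 nm). Growth is reported as blank-corrected metabolic activity relative to the blank-corrected untreated growth control.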

First: CN1[C@H]2CC[C@H]1CC(OC(c1ccccc1)c1ccccc1)C2 (some centres not stated)
Second: Cc1ccccc1-c1noc(-c2ccccc2)n1
The growth of the first is higher: 103% for the first, 92.9% for the second.

Going from `C[C@@H]1CS/C(=N\NC(=O)C(=O)[C@@H](NC(=O)C2CCCCCC2)C2CCOCC2)N1C` to `CC(C)(C)NC(=O)N[C@H](C(=O)N1C[C@H]2[C@@H]([C@H]1C(=O)NC(CC1CCC1)C(=O)C(N)=O)C2(C)C)C(C)(C)C` (some centres not stated), the growth rises from 95.5% to 103%.

First: Cc1ccc(-c2ccc(C3(CN)CCOCC3)cc2)cn1
Second: COC(=O)[C@@]1(c2ccc(C)cc2)C[C@H]1CN1CCC(O)(c2ccccc2)CC1
The growth of the first is lower: 59% for the first, 95.2% for the second.

Compared with `OC1(CN2CCC(Oc3cccc(C(F)(F)F)c3)CC2)CCNC1` (configuration not stated), `O=C(NC1(CO)CCOCC1)c1cc2ccc(C(F)(F)F)cc2[nH]1` is lower in growth: 98.5% for the first, 89.7% for the second.

Going from `CC(C)OC(=O)[C@H](C)N[P@](=O)(OC[C@H]1O[C@@H](n2ccc(=O)[nH]c2=O)[C@](C)(F)[C@@H]1O)Oc1ccccc1` to `C[C@H](NC(=O)c1cc2c(F)cccc2[nH]1)c1ccccc1`, the growth falls from 112% to 84.1%.

Compared with `COc1ccc(-c2nc3c(NCc4ccccc4)nccc3[nH]2)c(OC)c1`, `CC[C@H](NC(=O)c1cc2c(F)cccc2[nH]1)c1ccccc1` is higher in growth: 63.7% for the first, 77.9% for the second.

Going from `COc1ccc2c(O[C@@H]3C[C@H]4C(=O)N[C@]5(C(=O)NS(=O)(=O)C6CC6)C[C@H]5/C=C\CCCCN(C)C(=O)[C@@H]4C3)cc(-c3nc(C(C)C)cs3)nc2c1C` to `COc1ccc2cc1Oc1ccc(cc1)C[C@H]1c3cc(c(OC)cc3CCN1C)Oc1c(O)c(OC)cc3c1[C@@H](C2)N(C)CC3`, the growth falls from 103% to 100%.

First: O=c1c(Cl)c(OCc2ccc(Cl)nc2)cnn1-c1ccc(Cl)c(Cl)c1
Second: Cc1nc2ccccc2n1Cc1ccc(Cl)cc1
The growth of the first is lower: 92.2% for the first, 106% for the second.

Compared with `CN(C)C(=O)COC(=O)Cc1ccc(OC(=O)c2ccc(NC(=N)N)cc2)cc1`, `O=C(Nc1cnc2ccccc2c1)c1ccccc1C(=O)c1ccc(F)cc1` is lower in growth: 112% for the first, 88.2% for the second.

Going from `N#Cc1ccc(-c2ccc3nc(Oc4ccc(C(F)(F)F)cn4)cn3c2)nc1` to `CNc1ccc2cc(NC(=O)c3ccc(C(F)(F)F)c(Cl)c3)ccc2n1`, the growth falls from 101% to 69.4%.

Compared with `CCN(CCO)CCCC(C)Nc1ccnc2cc(Cl)ccc12` (configuration not stated), `CN(C)CCNC(=O)c1csc(Nc2ccc(Cl)c(Cl)c2)n1` is lower in growth: 109% for the first, 92.7% for the second.

Going from `Nc1nc(C2CC2)cn1CC(O)c1ccc(Cl)cc1Cl` (configuration not stated) to `O=C(NC1CCCc2c1[nH]c1ccc(Cl)cc21)c1ccccn1` (configuration not stated), the growth rises from 86% to 107%.

First: OCCN1CCc2nc(NCc3ccc(F)cc3F)nc(NC34CC(C3)C4)c2CC1
Second: Cc1cc(OCCN2CCOCC2)nn1-c1ccc2ccccc2c1
The growth of the first is lower: 69.4% for the first, 105% for the second.

Compared with `COC(=O)C1=C(C)NC(C)=C(C(=O)OCCN2CCN(C(c3ccccc3)c3ccccc3)CC2)C1c1cccc([N+](=O)[O-])c1` (configuration not stated), `CO[C@@H]1[C@H](N(C)C(=O)c2ccccc2)C[C@H]2O[C@]1(C)n1c3ccccc3c3c4c(c5c6ccccc6n2c5c31)C(=O)NC4` is higher in growth: 94% for the first, 113% for the second.

Going from `CC(Nc1ccc2c(c1)OCCCO2)C(=O)Nc1cc(C(F)(F)F)ccc1N1CCOCC1` (configuration not stated) to `C[C@@H]1CCCN1CCc1cc2cc(-c3ccc(C#N)cc3)ccc2o1`, the growth rises from 87.5% to 98.4%.

Compared with `COc1cc2c3cc1Oc1c(OC)c(OC)cc4c1[C@@H](Cc1ccc(O)c(c1)Oc1ccc(cc1)C[C@@H]3N(C)CC2)N(C)CC4`, `Cc1noc(C2CN(C(=O)c3ccc(Nc4nccc(-c5ccc(Cl)cc5)n4)cc3)C2)n1` is lower in growth: 99.1% for the first, 73.8% for the second.

`C[C@H](CS)C(=O)N1CCC[C@H]1C(=O)O` was tested, and the growth was 109%.

For `COc1ccc(-c2cc3ncnc(N4CCN(CCN5CCCC5)CC4)c3s2)cc1`, the growth was 7.35% (active).
`O=C1NCCN1CCN1CCC(c2cn(-c3ccc(F)cc3)c3ccc(Cl)cc23)CC1` was tested, and the growth was 7.42% (active).
`Fc1cccc(-c2ccc3c(c2)CC(NCc2c[nH]c4cnccc24)C3)c1` (configuration not stated) was tested, and the growth was 6.11% (active).

same assay, conditions: 100 µM

Going from `CN1[C@H]2CC[C@H]1CC(OC(c1ccccc1)c1ccccc1)C2` (some centres not stated) to `Cc1ccccc1-c1noc(-c2ccccc2)n1`, the growth falls from 103% to 86.5%.

First: C[C@@H]1CS/C(=N\NC(=O)C(=O)[C@@H](NC(=O)C2CCCCCC2)C2CCOCC2)N1C
Second: CC(C)(C)NC(=O)N[C@H](C(=O)N1C[C@H]2[C@@H]([C@H]1C(=O)NC(CC1CCC1)C(=O)C(N)=O)C2(C)C)C(C)(C)C (some centres not stated)
The growth of the first is lower: 98.8% for the first, 101% for the second.

Compared with `Cc1ccc(-c2ccc(C3(CN)CCOCC3)cc2)cn1`, `COC(=O)[C@@]1(c2ccc(C)cc2)C[C@H]1CN1CCC(O)(c2ccccc2)CC1` is higher in growth: 25.4% for the first, 97.4% for the second.

Compared with `CC(C)OC(=O)[C@H](C)N[P@](=O)(OC[C@H]1O[C@@H](n2ccc(=O)[nH]c2=O)[C@](C)(F)[C@@H]1O)Oc1ccccc1`, `C[C@H](NC(=O)c1cc2c(F)cccc2[nH]1)c1ccccc1` is lower in growth: 108% for the first, 68.4% for the second.

Going from `COc1ccc(-c2nc3c(NCc4ccccc4)nccc3[nH]2)c(OC)c1` to `CC[C@H](NC(=O)c1cc2c(F)cccc2[nH]1)c1ccccc1`, the growth rises from 26.6% to 99%.

Going from `COc1ccc2c(O[C@@H]3C[C@H]4C(=O)N[C@]5(C(=O)NS(=O)(=O)C6CC6)C[C@H]5/C=C\CCCCN(C)C(=O)[C@@H]4C3)cc(-c3nc(C(C)C)cs3)nc2c1C` to `COC(=O)C1=C(C)NC(C)=C(C(=O)OCCN2CCN(C(c3ccccc3)c3ccccc3)CC2)C1c1cccc([N+](=O)[O-])c1` (configuration not stated), the growth falls from 100% to 99.1%.

First: O=c1c(Cl)c(OCc2ccc(Cl)nc2)cnn1-c1ccc(Cl)c(Cl)c1
Second: Cc1nc2ccccc2n1Cc1ccc(Cl)cc1
The growth of the first is higher: 103% for the first, 76.5% for the second.

First: CN(C)C(=O)COC(=O)Cc1ccc(OC(=O)c2ccc(NC(=N)N)cc2)cc1
Second: O=C(Nc1cnc2ccccc2c1)c1ccccc1C(=O)c1ccc(F)cc1
The growth of the first is higher: 108% for the first, 95.5% for the second.

Compared with `N#Cc1ccc(-c2ccc3nc(Oc4ccc(C(F)(F)F)cn4)cn3c2)nc1`, `CNc1ccc2cc(NC(=O)c3ccc(C(F)(F)F)c(Cl)c3)ccc2n1` is lower in growth: 109% for the first, 104% for the second.

Compared with `CCN(CCO)CCCC(C)Nc1ccnc2cc(Cl)ccc12` (configuration not stated), `CN(C)CCNC(=O)c1csc(Nc2ccc(Cl)c(Cl)c2)n1` is lower in growth: 105% for the first, 83.6% for the second.

First: Nc1nc(C2CC2)cn1CC(O)c1ccc(Cl)cc1Cl (configuration not stated)
Second: O=C(NC1CCCc2c1[nH]c1ccc(Cl)cc21)c1ccccn1 (configuration not stated)
The growth of the first is lower: 73.7% for the first, 103% for the second.

First: CC(Nc1ccc2c(c1)OCCCO2)C(=O)Nc1cc(C(F)(F)F)ccc1N1CCOCC1 (configuration not stated)
Second: O=C(NC1(CO)CCOCC1)c1cc2ccc(C(F)(F)F)cc2[nH]1
The growth of the first is higher: 86.1% for the first, 82.1% for the second.

First: Cc1cc(OCCN2CCOCC2)nn1-c1ccc2ccccc2c1
Second: Cc1noc(C2CN(C(=O)c3ccc(Nc4nccc(-c5ccc(Cl)cc5)n4)cc3)C2)n1
The growth of the first is higher: 103% for the first, 99.2% for the second.

First: CO[C@@H]1[C@H](N(C)C(=O)c2ccccc2)C[C@H]2O[C@]1(C)n1c3ccccc3c3c4c(c5c6ccccc6n2c5c31)C(=O)NC4
Second: C[C@H](CS)C(=O)N1CCC[C@H]1C(=O)O
The growth of the first is lower: 89.5% for the first, 91.7% for the second.

With `OC1(CN2CCC(Oc3cccc(C(F)(F)F)c3)CC2)CCNC1` (configuration not stated) the growth was 19.1% (active).
With `COc1ccc(-c2cc3ncnc(N4CCN(CCN5CCCC5)CC4)c3s2)cc1` the growth was 14.9% (active).
For `OCCN1CCc2nc(NCc3ccc(F)cc3F)nc(NC34CC(C3)C4)c2CC1`, the growth was 19.8% (active).
In the case of `O=C1NCCN1CCN1CCC(c2cn(-c3ccc(F)cc3)c3ccc(Cl)cc23)CC1`, the growth is reported as 19.4% (active).
`Fc1cccc(-c2ccc3c(c2)CC(NCc2c[nH]c4cnccc24)C3)c1` (configuration not stated) was tested, and the growth was 14.3% (active).
`C[C@@H]1CCCN1CCc1cc2cc(-c3ccc(C#N)cc3)ccc2o1` was tested, and the growth was 17.8% (active).
For `COc1ccc2cc1Oc1ccc(cc1)C[C@H]1c3cc(c(OC)cc3CCN1C)Oc1c(O)c(OC)cc3c1[C@@H](C2)N(C)CC3`, the growth was 19.7% (active).
With `COc1cc2c3cc1Oc1c(OC)c(OC)cc4c1[C@@H](Cc1ccc(O)c(c1)Oc1ccc(cc1)C[C@@H]3N(C)CC2)N(C)CC4` the growth was 12.6% (active).
